GIRK2 activator: GIRK2 channel activators by thallium flux | P48051 | HEK293 GIRK2/NPY4 cells, thallium flux fluorescence | activation (% efficacy), % for hits at 75 µM | 34,000 tested, under 10 active | AID 1259324;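 active = primary screen hit, no activity in plain HEK293 cells, and in GIRK2-only cells above 5% efficacy rising with concentration; inactive = the rest, including fluorescent compounds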;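 also: efficacy is normalized control-subtracted fluorescence 15 s after thallium addition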
Target sequence (P48051 whole entry, looked up): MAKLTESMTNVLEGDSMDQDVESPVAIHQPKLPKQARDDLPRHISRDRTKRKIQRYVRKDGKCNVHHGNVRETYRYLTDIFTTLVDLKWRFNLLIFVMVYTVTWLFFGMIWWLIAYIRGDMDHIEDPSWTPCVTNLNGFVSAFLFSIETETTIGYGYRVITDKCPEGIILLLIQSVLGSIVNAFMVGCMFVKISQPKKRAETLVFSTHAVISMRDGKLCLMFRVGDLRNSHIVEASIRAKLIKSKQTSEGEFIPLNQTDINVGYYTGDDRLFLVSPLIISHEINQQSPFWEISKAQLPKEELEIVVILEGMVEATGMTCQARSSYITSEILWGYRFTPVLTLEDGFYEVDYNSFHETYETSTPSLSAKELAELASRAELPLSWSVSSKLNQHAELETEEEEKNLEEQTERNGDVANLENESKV
AMPAR-TARP mod: modulates AMPAR-stargazin complexes. O88602+P19491. HEK293 GluA2+stargazin, membrane potential dye (FDSS), glutamate EC50; hits were called plate by plate, in both directions. calls only at 30 µM. hit rate 3.5% among 40,000. AID 1259245;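 active = any of four per-well response measures lying three or more SD from its plate-wide compound average, in either direction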
* hit, by the source's call; i = inactive; . = no result shown; + = active, no number; ! = not active in a repeat; [ ] = remark or other dose. This excerpt belongs to a sample that is enriched for hits.

SMILES	GIRK2 activator	AMPAR-TARP mod
Cc1noc(C2CN(C(=O)CSc3nc4ccccc4s3)C2)n1	i	i
CC1(C)CC(=O)c2sc(NC(=O)CCCS(=O)(=O)c3ccc(Cl)cc3)nc2C1	.	i
COc1ccccc1C1(C(=O)N2CCC(c3ccsc3)CC2)CCOCC1	i	+
Cc1ccc(C(=O)Nc2ccc(C(=O)NCCNC(=O)c3sc(C)nc3C)cc2)cc1	i	.
N#C/C(=C\c1cccnc1)c1nc2ccccc2s1	.	+
COc1ccc(S(=O)(=O)N2CCn3cccc3C2c2ccc(Br)cc2)cc1OC (stereo not drawn)	.	i
O=C1CCCC(=O)N1CCS(=O)(=O)N1CCN(CCc2ccccc2)CC1	i	i
O=C(Nc1ccc(F)c(C(F)(F)F)c1)C1CCN(C(=O)NC2CC2)CC1	i	+
Cc1ccc(-c2nnc(CN3CCC(Cc4ccccc4)CC3)o2)cc1	i	+!
O=C(NCc1cccs1)NCC(O)c1ccc(C(F)(F)F)cc1 (stereo not drawn)	.	i
O=S(=O)(NCC(O)(c1ccccc1)C(F)(F)F)c1ccccc1Cl (stereo not drawn)	i	i
COc1ccc(C2(CNC(=O)c3cccs3)CCCC2)cc1	i	.
O=C(CCc1ccccc1)NCCC(O)c1ccccc1 (stereo not drawn)	i	+
COc1ccc(S(=O)(=O)N2CCN(c3ccc(Nc4cccnc4)nn3)CC2)cc1	i	+
COc1cccc(C(=O)Nc2cc(-n3c(C)nc4ccccc4c3=O)ccc2F)c1	i	i
COCC(=O)N1CCCc2ccc(NC(=O)c3ccno3)cc21	i	i
COc1ccccc1-c1ccc(N2CCN(C(=O)CC3CCCC3)CC2)nn1	i	i
O=C(Nc1ccc(Cl)c(Cl)c1)N1CC(c2nc(-c3ccsc3)no2)C1	i	.
COc1ccc(-c2nnc3ccc(OCCNC(=O)NCc4ccccc4)nn23)cc1	i	+
Cc1ccc(-c2c(C)nn3c(NCCN4CCOCC4)cc(C)nc23)cc1	i	i
O=C(Cc1csc(Nc2ccccc2)n1)NCCc1c[nH]c2ccccc12	i	+
Cc1ccc(S(=O)(=O)NCC(O)c2ccc(C(F)(F)F)cc2)s1 (stereo not drawn)	i	i
O=C(NCCCc1ccccc1)N1CCN(Cc2nc(-c3cccs3)cs2)CC1	i	i
O=C1CN(CCCc2ccccc2)C2CS(=O)(=O)CC2N1c1ccccc1 (stereo not drawn)	i	i
COCC(=O)N1CCCc2ccc(NC(=O)Cc3ccccc3Cl)cc21	i	i
SMILES	GIRK2 activator	AMPAR-TARP mod
COCCCNC(=O)CC1Sc2ccccc2NC1=O (stereo not drawn)	.	i
COc1cc(C(=O)Nc2nnc(-c3cc4ccccc4o3)o2)cc(OC)c1OC	.	i
O=C(C1c2ccccc2Oc2ccccc21)N1CCN(c2ccc(-c3ccncc3)nn2)CC1	i	+
O=C(Nc1ccc(Cl)c(Cl)c1)Nc1ccc2cn[nH]c2c1	i	i
CC1(C)C(=O)NCCN1C(=O)c1ccc2c(c1)OCO2	i	i
Cc1ccc(CC(=O)Nc2sc3c(c2-c2nc4ccccc4s2)CCC(C)C3)cc1C (stereo not drawn)	.	i
COC(=O)c1ccc(C(=O)Nc2cc(C)nn2-c2ccccc2)cc1	i	i
CN(C)CCN(C(=O)c1ccn(C)n1)c1nc2ccc(Cl)cc2s1	i	+
O=C(Nc1ccc(OC(F)(F)F)cc1)c1ccc(=O)n(Cc2cccc(Cl)c2)c1	i	i
COc1ccc(-n2c(C)nc3ccc(NS(=O)(=O)c4cc(OC)ccc4OC)cc3c2=O)cc1	i	.
CC(C)S(=O)(=O)c1ccc(C(=O)Nc2nc3c(s2)CSc2ccccc2-3)cc1	i	i
Cc1cccc(-c2nc3c(c(SCC(=O)N(C)C)n2)CCCC3)c1	i	i
Cc1cc(NC(=O)CSc2nnc(N3CCN(C(=O)Cc4cccs4)CC3)s2)no1	i	+
COc1cccc(C(CNC(=O)Cc2cccc3ccccc23)N2CCOCC2)c1 (stereo not drawn)	.	i
O=C(C1CC1)N1CCN(c2ccc(-c3ccc(Cl)cc3)nn2)CC1	i	i
CC(C)(C)NC(=O)c1cc2cc(Cl)cc(Cl)c2oc1=O	i	i
O=C(Cc1ccc(F)cc1)Nc1cc(-c2cccs2)nn1CCO	i	i
Cc1ccc(C(=O)Nc2nnc(-c3cc(C)n(C)n3)o2)cc1C	i	i
COc1ccc(CCn2c(C)nc3c(c(=O)c4ccccc4n3C)c2=O)cc1OC	.	i
Cc1ccc(S(=O)(=O)Nc2ccc3c(c2)CCCN3S(=O)(=O)c2ccc(C)cc2)cc1	.	i
Cc1ccc(C(CNC(=O)C(=O)NC2CC2)N(C)C)cc1 (stereo not drawn)	i	+
COC(=O)c1ccc(C(=O)NCC(c2ccccc2Cl)N(C)C)cc1 (stereo not drawn)	i	i
CC(C)Sc1cccc(C(=O)Nc2sccc2C(N)=O)c1	.	+
CC(C)Cc1cnc2c(c1SCC(=O)NC1CCCC1)c(=O)n(C)c(=O)n2C	.	+
CCOc1cn(-c2ccc(F)cc2)nc1C(=O)NCc1ccc2c(c1)OCO2	i	i
SMILES	GIRK2 activator	AMPAR-TARP mod
O=C(Cc1cccs1)NNC(=O)c1cccn(Cc2ccc(Cl)c(Cl)c2)c1=O	i	+
COc1ccc(CCS(=O)(=O)NCC2CCN(C(=O)c3ccccc3F)CC2)cc1	i	+
Cc1ccc(S(=O)(=O)CCCC(=O)N(CCN(C)C)c2nc3c(C)cccc3s2)cc1	i	i
CCOc1ccc(C(=O)NCCN2CCN(c3ccccc3F)CC2)cc1OCC	i	i
O=C(c1ccccc1F)N1CCC(Cn2cccn2)CC1	i	i
Cc1cc(-c2nnc(NC(=O)Cc3c(F)cccc3Cl)o2)nn1C(C)C	i	i
O=C(CSc1nc(=O)n(CCCO)c2c1CCC2)NC1CCCC1	i	i
COc1cccc2cc(C(=O)NCC3CCN(c4ncccn4)CC3)c(=O)oc12	i	+
CC(C)S(=O)(=O)c1ccc(C(=O)Nc2sc3c(c2C(N)=O)CCCC3)cc1	i	i
COCCN1CCC(CNS(=O)(=O)CCc2ccccc2)CC1	i	i
COc1ccc(C2(CNC(=O)c3ccc(Cl)c(Cl)c3)CCOCC2)cc1	.	+
COc1ccc(-c2nnc(NC(=O)c3ccc(S(=O)(=O)C(C)C)cc3)o2)cc1OC	i	+
Cc1ccc(-n2nc3c(c2-n2cccc2)CN(C(=O)c2ccc(F)c(F)c2)C3)cc1	i	i
Cc1cc(C)n(-c2cc(N3CCCC(C(=O)NCc4ccc5c(c4)OCO5)C3)ncn2)n1 (stereo not drawn)	i	i
COc1ccc(S(=O)(=O)N2CCCCC2CC(=O)NCCc2ccc(Cl)cc2)cc1 (stereo not drawn)	.	i
COCCn1c(N)c(S(=O)(=O)c2ccc(Cl)cc2)c2nc3ccccc3nc21	i	i
Cc1ccc(CN2C(=O)NC3(CCN(C(=O)Nc4ccc(F)c(Cl)c4)CC3)C2=O)cc1	i	+
COc1cccc(NC(=O)Cn2c(=O)c(CNc3ccccc3)cc3ccc(OC)cc32)c1	.	+
COc1ccc(CC(=O)Nc2cc(C3CC3)nn2-c2nc(C(C)C)cc(=O)[nH]2)cc1OC	i	i

Bioassay records deposited in PubChem by several laboratories.
